# Compound activity: PubChem BioAssay, National Center for Advancing Translational Sciences (NCATS)
# Most compounds without a hit are left out; they make up all but 12% or so of the library.
# Sfp inh: inhibitors of Bacillus subtilis Sfp phosphopantetheinyl transferase; Q9F4F7; Biochemical Sfp PPTase activity, qHTS; Potency, µM, inactives show largest response in the series, negative = inhibition, actives largely listed as inhibitors; hit rate 3.5% among 310,000; AID 1490;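 also: the enzyme is Sfp with the accession as filed and its product quenches rhodamine fluorescence; 0% = enzyme reaction without inhibitor and -100% = no enzyme wells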
#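 After 15 min at room temperature with compound, 15 nM Sfp received 5 uM rhodamine-CoA plus 12.5 uM BHQ-2-ybbR (50 mM Hepes pH 7.6, 10 mM MgCl2). Rate came from the fluorescence difference over 30 min, ex 525/em 598 nm.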
# L3MBTL1 block: inhibitors of human L3MBTL1 | AlphaScreen L3MBTL1–H3K9me1 peptide binding | Potency, µM (highest dose often 57.1 µM), without a hit: at the highest dose activity, negative = inhibition, hits mostly inhibitors | hit rate 0.66% among 230,000 | AID 485360; also: % is scaled to controls: 0 for no effect and ±100 for the full control effect; nearly all actives have a fitted effect of over 60% in size
#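 AlphaScreen assay: L3MBTL1 (50 nM final) was preincubated 30 min at room temperature with biotinylated H3(1-15)K9me1 peptide (75 nM final), then 30 min with library compounds; streptavidin donor and nickel chelate acceptor beads (10 ug/mL final) added, 30 min dark.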
# HP1b binding inh: blocks HP1-beta chromodomain binding to methylated histone tails | P83916 | AlphaScreen HP1-beta / biotin-H3K9me3 peptide binding | Potency, µM (highest dose often 114 µM), for inactives: at the highest dose activity change, negative = inhibition, most hits filed as inhibitors | hit rate 0.56% among 390,000; also: nearly all actives have a fitted effect of over 70% in size
#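 AlphaScreen: HP1-beta (50 nM) preformed 30 min with biotin-H3(1-18)K9me3 peptide (50 nM) in PBS pH 7.4, 0.01% Tween-20. Compound added for 30 min at RT, then streptavidin donor/nickel chelate acceptor beads (10 ug/mL) for 30 min.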
# JMJD2A Tudor inh: blocks the human JMJD2A Tudor domain; AlphaScreen JMJD2A-Tudor / H3K4me3 peptide binding; hit rate 4.4% among 390,000; Potency, µM (top dose mostly 114 µM), for the others: top-dose activity change, negative = inhibition, actives largely listed as inhibitors; also: % is scaled to controls: 0 for no effect and ±100 for the full control effect; nearly all actives have a fitted effect of over 50% in size
# BAZ2B block: inhibitors of human BAZ2B bromodomain | Q9UIF8 | AlphaScreen BAZ2B-H3K14Ac peptide displacement | Potency, µM (highest dose often 114 µM), without a hit: at the highest dose activity change, negative = inhibition, actives largely listed as inhibitors | hit rate 4.4% among 360,000; also: % is scaled to controls: 0 for no effect and ±100 for the full control effect; nearly all actives have a fitted effect of over 60% in size
#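 Multi-concentration screen (max 110 uM) measuring displacement of acetylated histone H3 peptide from BAZ2B by AlphaScreen, using 50 nM protein, 50 nM peptide and 10 ug/mL streptavidin donor plus Ni-chelate acceptor beads.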
# G9a inh: inhibitors of human histone lysine methyltransferase G9a. AID 504332. Q96KQ7. Potency, µM (doses to about 102 µM), without a hit: at the top dose activity, negative = inhibition, actives largely listed as inhibitors. hit rate 8.8% among 350,000. G9a H3K9 monomethylation, AlphaScreen, 2 h; also: % is scaled to controls: 0 for no effect and ±100 for the full control effect; nearly all actives have a fitted effect of over 75% in size
#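 Using a bead-based AlphaScreen, monomethylated H3K9 product from 2 h room-temperature reactions (G9a 20 nM, peptide 500 nM, SAM 20 uM) was detected with 0.5 ug/mL rabbit anti-H3K9me1 antibody.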
# Numbers without * were called inactive; ? = inconclusive; · = no result shown; ! = repeats disagree; [ ] = dose if it differs, or a comment. Calls follow the shape of the dose curve; as a rule, active = well fitted curve in the direction sought with a large enough effect; inconclusive = small, poorly fitted or top-dose-only effect, or another doubt; inactive = no such curve, though single readings can be large; an effect the other way counts as inactive or inconclusive. Potency is read from the fitted curve at half-maximal effect.
SMILES,Sfp inh,L3MBTL1 block,HP1b binding inh,JMJD2A Tudor inh,BAZ2B block,G9a inh
COc1ccc(-c2ccc(SCC(=O)Nc3nnc(C)s3)nn2)cc1,0%,-55%,39%,1%,-16%,9%
CCCSCCCNC(=O)CN1C(=O)COc2ccc(S(=O)(=O)N3CCC(C)CC3)cc21,·,·,41%,4%,1%,4%[59 µM]
Cc1ccc2c(=O)cc(C(=O)Nc3ccc(S(=O)(=O)N(C)Cc4ccccc4)cc3)oc2c1,·,·,11%,-10%,-2%,4%[59 µM]
CCCCS(=O)CC(COc1ccc(Cl)cc1)OC(=O)c1ccccc1 (configuration not stated),-25%,2%,89%,33%,26%,50µM*
NC(=O)c1c(NC(=O)C2CC=CCC2C(=O)O)sc2c1CCCCC2 (configuration not stated),35µM*,·,?,56µM*,?,8.9µM*
CCOc1ccccc1C(=O)Nc1cc(-c2nc3cccnc3s2)ccc1C,·,·,4%,?,32µM*,10µM*
COc1ccc(-c2nc(S(=O)(=O)c3ccc(C)cc3)c(N3CCCC3)o2)cc1,-20%,19%,79µM*,?,-24%,?
COc1ccc(N2CCN(Cc3nc4c(c(=O)[nH]c(=O)n4C)n3Cc3ccccc3F)CC2)cc1,·,·,39%,-8%,-24%,-11%[59 µM]
Cc1cc(=O)oc2c(CN3CC(C)OC(C)C3)c(O)c(Cl)cc12 (configuration not stated),-15%,?,?,79µM*,?,?
COc1ccc(Cl)cc1NC(=O)CN1C(=O)CSc2ccc(S(=O)(=O)N3CCCC3)cc21,·,·,23%,-14%,-29%,-25%[59 µM]
CCCCCCCC#Cc1ccccc1C(NC(=O)OC)C(C(=O)OC)C(=O)OC (configuration not stated),16%,·,·,·,·,·
CCN1CCN(CCCN(Cc2ccco2)C(=S)Nc2ccc(Cl)cc2)CC1,10%,3%,-12%,-23%,-9%,?
COc1ccc(-c2nc3nc(C)cc(=O)n3[nH]2)cc1,12%,·,13%,-8%,8%,14%
CCOCc1nnc(NC(=O)c2cc(C(=O)OC)cc([N+](=O)[O-])c2)s1,5%,-1%,3%,45µM*,?,50µM*
O=C1c2ccccc2C(=O)N1CCOc1ccccc1Br,1%,·,106%,54%,25%,116%
O=C(CSc1nnc(NC(=O)C2CC(=O)N(c3ccc(F)cc3)C2)s1)NCC1CCCO1 (configuration not stated),-2%,·,26%,-16%,-6%,45µM*
Cc1cc(C)c2oc(-c3ccc(C)c(NC(=O)/C=C/c4ccco4)c3)nc2c1,·,·,?,56µM*,?,10µM*
Cc1ccc2oc3c(c(=O)c2c1)C(c1cccc(Cl)c1)N(CCCN1CCOCC1)C3=O (configuration not stated),8%,3%,19%,-20%,0%,50µM*
CC1CCN(C(=O)CSc2nnc(Cc3cccn3C)n2-c2ccc(F)cc2)CC1,7%,-14%,-11%,?,-34%,?
Cc1cccc(C)c1Nc1c(-c2ccccn2)nc2ccccn12,16%,?,?,45µM*,25µM*,40µM*
COc1ccc(OC)c(C2C3=C(N=C4SCC(=O)N42)c2ccccc2CC3)c1 (configuration not stated),?,-30%,11%,?,50µM*,?
COc1ccccc1N1CCN(C(CNC(=O)C(=O)NCCc2ccccc2)c2cccnc2)CC1 (configuration not stated),·,·,20µM*,11µM*,40µM*,5.6µM*
Cc1ccc(N(C(=O)Cn2nnc3ccccc32)C(C(=O)NCc2ccco2)c2ccc(C)o2)cc1 (configuration not stated),-26%,1%,5%,-12%,-37%,?
O=Nc1c(O)n(Cc2cccc(Cl)c2)c2ccccc12,6%,-2%,-4%,-27%,-31%,·
C=CCc1ccc(OCCCOc2ccc(C(=O)O)cc2)c(OC)c1,-4%,6%,7%,-14%,-11%,-30%
SMILES,Sfp inh,L3MBTL1 block,HP1b binding inh,JMJD2A Tudor inh,BAZ2B block,G9a inh
COc1ccc(NC(=O)NCCn2nnc3cc(S(=O)(=O)N(C)C)ccc32)cc1,·,·,2%,-16%,-3%,11%[59 µM]
CCc1nnc(NC(=O)c2cc(-c3ccccn3)nc3ccccc23)s1,-4%,-18%,26%,-14%,?,?
Nn1c(SCC(=O)Nc2ccc3c(c2)OCCO3)nnc(CCC(=O)O)c1=O,6%,·,5%,20µM*,-2%,3%
O=C(/C=N/O)NCCCCNC(=O)/C=N/O,-11%,·,·,·,·,·
O=C(NC(=S)N1CCN(Cc2ccccc2)CC1)c1ccco1,-7%,-1%,6%,-23%,-28%,50µM*
N#Cc1c(-c2ccccc2)cc(-c2ccccc2)nc1SCCC(=O)O,45µM*,-1%,-11%,-22%,3%,·
Cn1c(N)c(C(=O)Nc2ccccc2F)sc1=S,-20%,-11%,?,-33%,-33%,50µM*
COc1ccc(NC(=S)Nc2ccc(S(N)(=O)=O)cc2)c(OC)c1,-14%,1%,-10%,-10%,-38%,56µM*
Cc1ccc(S(=O)(=O)N2CCc3cc(C(=O)Nc4c(C)cccc4C(C)C)ccc32)cc1,·,·,26%,-11%,-13%,7%[59 µM]
Cc1nc(NC(=O)c2cccc(-c3cc4ccccc4oc3=O)c2)ccc1Br,-13%,4%,11%,-3%,8%,5%[59 µM]
CCOC(=O)c1sc2ncn(CC(=O)Nc3ccc(OC)c(Cl)c3)c(=O)c2c1C,·,·,34%,0%,3%,4%[59 µM]
COc1ccc(S(=O)(=O)Nc2c3ccccc3nc(=O)n2-c2ccccc2)cc1,-2%,·,45%,-6%,11%,1%[59 µM]
Cc1sc(NC(=O)C2CCCCC2C(=O)O)c(C(N)=O)c1-c1ccc(C(C)(C)C)cc1 (configuration not stated),79µM*,5%,-31%,-19%,?,·
O=C(NNc1ccccc1[N+](=O)[O-])Nc1cccc(Cl)c1,-11%,·,-20%[57 µM],?,89µM*,-143%[59 µM]
O=C(Nc1ccccc1C(=O)N1CCCCC1)c1nsc2ccccc12,·,·,56%[57 µM],1%,12%,4%[59 µM]
Cc1c(Cl)cccc1N1CCn2c1nc1c2c(=O)n(CC(=O)O)c(=O)n1C,·,·,25%,-9%,-17%,9%[59 µM]
COc1cccc(NC(=O)c2c(C)oc3nc(C)nc(N4CCCC4)c23)c1,·,·,24%,-27%,4%[57.1 µM],?
C[C@@H](C(=O)NC1CCN(Cc2ccccc2)CC1)N1C(=O)N2CCc3c([nH]c4ccccc34)[C@@]2(C)C1=O,4%,-12%,-11%,?,?,-17%
O=C(NC(=O)c1ccc(Cl)cc1)Nc1cc(N2CCCCC2)ncn1,·,·,-19%,79µM*,·,·
